# Results from the supplement of paper PMC13380429.
# A number with no mark means an inactive call.
# System: Vero E6 infected with SARS-CoV-2
# Assay: inhibition of SARS-CoV-2 cytopathic effect; higher = more antiviral protection, active = above 15
# Conditions: 48 h
SMILES,inhibition of SARS-CoV-2 cytopathic effect (1 nM),inhibition of SARS-CoV-2 cytopathic effect (8.33 nM),inhibition of SARS-CoV-2 cytopathic effect (100 nM),inhibition of SARS-CoV-2 cytopathic effect (833.33 nM),inhibition of SARS-CoV-2 cytopathic effect (10000 nM)
CCOc1cccc(NC(=O)c2ccc(N3CCCC3)c(C(F)(F)F)c2)c1,0.59%,-0.15%,-0.42%,-1.65%,-2.63%
CC(C)n1nc(-c2ccc3oc(N)nc3c2)c2c(N)ncnc21,1.94%,2.32%,1.66%,-3.23%,-4.59%
COc1c(C)c2c(c(O)c1C/C=C(\C)CCC(=O)OCCN1CCOCC1)C(=O)OC2 [mycophenolate-mofetil],-1.57%,0.08%,0.94%,-5.7%,16.8% (active)
Cn1ncc(Cl)c1-c1cc(C(=O)N[C@H](CN)Cc2ccc(F)c(F)c2)oc1Cl [uprosertib],-2.98%,-0.16%,-1.46%,0.21%,-3.53%
Cc1cc(C)c(S(=O)(=O)Nc2cccc(C(F)(F)F)c2)c(C)c1,-1.28%,1.26%,1.15%,1.42%,2.48%
OCCn1cc(-c2cnc3nnn(Cc4ccc5ncccc5c4)c3n2)cn1,1.37%,2%,1.01%,2.71%,2.26%
COc1cc(C(=O)NCCCCCC(=O)O)cc(OC)c1OC [capobenic-acid],-6.75%,-2.2%,-0.79%,-1.85%,2.8%
Nc1nc(N)c2nc(-c3cccc(O)c3)cnc2n1,-0.93%,-0.26%,0.04%,-0.48%,-1.39%
CCS(=O)(=O)CCn1c([N+](=O)[O-])cnc1C [tinidazole],-3.22%,-2.91%,1.02%,4.13%,-0.87%
CCC(Cc1c(I)cc(I)c(N)c1I)C(=O)O (stereo not given) [iopanic-acid],2.78%,2.89%,1.6%,0.47%,2.12%
N[C@H](C(=O)O)[C@H](O)c1ccc(O)c(O)c1 [droxidopa],1.22%,3.16%,5.47%,1.07%,-5.92%
Nc1nc(O)c2ncn(CCC(CO)CO)c2n1 [penciclovir],-0.77%,-0.01%,-0.81%,0.81%,-2.4%
CC(C)c1cc(C(C)C)c(CC(=O)NS(=O)(=O)Oc2c(C(C)C)cccc2C(C)C)c(C(C)C)c1 [avasimibe],-2.41%,1.3%,-0.91%,-2.68%,-1.52%
O=C(NCCCN1CCCCCC1)C(c1ccccc1)C1CCCCC1 (stereo not given),-0.49%,0.99%,0.31%,-2.41%,-8.06%
C=C[C@H]1CN2CC[C@H]1C[C@@H]2[C@@H](O)c1ccnc2ccc(OC)cc12 [quinidine],-8.54%,-5.1%,-8.19%,-4.54%,-4.21%
CO[C@H]1/C=C/O[C@@]2(C)Oc3c(C)c(O)c4c(O)c(c5c(nc6cc(C)ccn65)c4c3C2=O)NC(=O)/C(C)=C\C=C\[C@H](C)[C@H](O)[C@@H](C)[C@@H](O)[C@@H](C)[C@H](OC(C)=O)[C@@H]1C [rifaximin],0.71%,-2.16%,-0.03%,-3.72%,-3.3%
C=C1CC[C@@H]2[C@](C)(CO)[C@H](O)CC[C@@]2(C)[C@@H]1C/C=C1/C(=O)OC[C@H]1O [andrographolide],-3.07%,-2.2%,-0.1%,8.92%,32.5% (active)
CC(=O)[C@@]12O[C@](C)(c3ccccc3)O[C@@H]1C[C@H]1[C@@H]3CCC4=CC(=O)CC[C@]4(C)[C@H]3CC[C@@]12C [algestone-acetophenide],0.43%,0.88%,1.95%,2.43%,2.91%
Cn1c(=O)n(-c2ccc(C(C)(C)C#N)cc2)c2c3cc(-c4cnc5ccccc5c4)ccc3ncc21,1.43%,-0.22%,0.93%,-5.08%,-5.4%
Nc1ccn([C@H]2C[C@H](O)[C@@H](CO)O2)c(=O)n1 [torcitabine],-1.42%,-0.61%,0.39%,-0.39%,1.92%
